# “And” between values parts separate entries of the source, which are not always exact repeats. Equal values may be shown once. Records with an inconclusive call do not appear. A call without a number means that no potency is given here. Unmarked numbers belong to inactive results. The source made the active and inactive calls. Calls come from the whole dose curve; as a rule, active = well fitted curve in the direction sought with a large enough effect; inconclusive = small, poorly fitted or top-dose-only effect, or another doubt; inactive = no such curve, though single readings can be large; an effect the other way counts as inactive or inconclusive.
# Tests used:
# [1] = Quantitative highthroughput screen to assess conditional lethalithy of NOMO1 cells grown in RPMI1640 with dialyzed fetal bovine serum (RPMI+ds) (AID 1963877); note: series mostly up to about 46 µM; nearly all actives have a fitted effect of over 30% in size
# Summary of the method: (§1)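 Each medium arm—HPLM with 10% dialyzed FBS, or RPMI1640 with 5 mM glucose and 10% untreated or dialyzed FBS—was screened against an 11-point, 3-fold compound titration for 48 h at 37 °C, with CellTiter-Glo luminescence as endpoint.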
# [2] = Quantitative highthroughput screen to assess conditional lethalithy of P12 Ichikawa cells grown in Human Plasma-Like Medium with dialyzed fetal bovine serum (HPLM+ds) (AID 1963879); settings: Potency: viability; note: series mostly up to about 46 µM; nearly all actives have a fitted effect of over 35% in size
# Summary of the method: as §1
# [3] = Quantitative highthroughput screen to assess conditional lethalithy of P12 Ichikawa cells grown in RPMI1640 with untreated serum (RPMI+s) (AID 1963881); settings: Potency: viability; note: series mostly up to about 46 µM; nearly all actives have a fitted effect of over 35% in size
# Summary of the method: as §1
# [4] = Quantitative highthroughput screen to assess conditional lethalithy of SEM cells grown in RPMI1640 with unreated serum (RPMI+s) (AID 1963883); note: nearly all actives have a fitted effect of over 35% in size
# Summary of the method: as §1
# [5] = Quantitative highthroughput screen to assess conditional lethalithy of SEM cells grown in RPMI1640 with dialyzed fetal bovine serum (RPMI+ds) (AID 1963884); note: series mostly up to about 46 µM; nearly all actives have a fitted effect of over 35% in size
# Summary of the method: as §1
# [6] = Quantitative highthroughput screen to assess conditional lethalithy of SEM cells grown in Human Plasma-Like Medium with dialyzed fetal bovine serum (HPLM+ds) (AID 1963882)
# Summary of the method: as §1
# [7] = target: Cytochrome P450 3A7 (Homo sapiens) (UniProt P24462); assay: Cytochrome P450 family 3 subfamily A member 7 (CYP3A7) small molecule antagonists: luciferase biochemical qHTS assay (AID 1963596); note: nearly all actives have a fitted effect of over 40% in size; note: potency is the fitted concentration of half-maximal effect
# Sequence of Cytochrome P450 3A7 (Homo sapiens) (P24462 whole entry, looked up): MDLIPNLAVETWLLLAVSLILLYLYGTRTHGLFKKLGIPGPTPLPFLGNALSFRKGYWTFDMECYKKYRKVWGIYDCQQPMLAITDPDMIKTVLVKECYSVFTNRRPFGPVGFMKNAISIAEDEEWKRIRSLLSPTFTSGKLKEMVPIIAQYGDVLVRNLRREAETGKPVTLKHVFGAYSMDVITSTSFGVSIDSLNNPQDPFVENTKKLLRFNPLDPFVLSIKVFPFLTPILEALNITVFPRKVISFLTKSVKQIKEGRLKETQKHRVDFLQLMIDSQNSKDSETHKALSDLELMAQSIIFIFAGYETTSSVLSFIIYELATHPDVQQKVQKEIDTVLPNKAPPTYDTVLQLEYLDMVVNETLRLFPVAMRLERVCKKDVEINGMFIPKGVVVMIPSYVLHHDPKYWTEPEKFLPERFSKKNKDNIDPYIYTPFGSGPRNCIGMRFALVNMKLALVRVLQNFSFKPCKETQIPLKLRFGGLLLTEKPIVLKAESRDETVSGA
# Summary of the method: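 Recombinant CYP3A7 P450-Glo luminescent assay: enzyme-proluciferin substrate mix preincubated with compound 10 min at room temperature, reaction started with NADPH regeneration system for 1 h. Luciferin detected by luminescence; ketoconazole as positive control.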
# [8] = Viability qHTS for spleen associated tyrosine kinase inhibitor (SYKi) naive MV4-11 cells (AID 1963823); note: nearly all actives have a fitted effect of over 40% in size; note: potency is the fitted concentration of half-maximal effect
# Summary of the method: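 Viability of MV4-11 AML cells lacking prior SYK inhibitor exposure is scored by CellTiter-Glo luminescence following 72 hr compound incubation at 37 C, 5% CO2, seeded at 500 cells per well.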
# [9] = Viability qHTS for spleen associated tyrosine kinase inhibitor (SYKi) drug resistant MV4-11 cells (AID 1963824); note: nearly all actives have a fitted effect of over 35% in size; note: potency is the fitted concentration of half-maximal effect
# Summary of the method: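 CellTiter-Glo luminescence, read 10 min after reagent addition, reports viability after a 72 hr compound exposure. Cells are an MV4-11 line made resistant to SYK inhibition, seeded at 500 per well onto compound-containing plates.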
# [10] = Cellular viability qHTS for adrenocortical cancer (ACC) cell line SW-13 (AID 1963989); settings: SW-13 ACC cells viability, CellTiter-Glo, 48 h; activity (max response): hits give low values; note: nearly all actives have a fitted effect of over 65% in size; note: potency is the fitted concentration of half-maximal effect;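 for activity (max response): cells grown in serum-free medium with ITS supplement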
# Summary of the method: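 Compound titrations (up to 46 uM final, in DMSO) were applied to SW-13 cells for 48 h at 37C/5% CO2. Reading used CellTiter-Glo after 20 min at room temperature; fitted curves yielded IC50 and efficacy.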
# [11] = Quantitative highthroughput screen to assess conditional lethalithy of P12 Ichikawa cells grown in RPMI1640 with dialyzed fetal bovine serum (RPMI+ds) (AID 1963880); settings: Potency: P12-Ichikawa viability; note: nearly all actives have a fitted effect of over 35% in size
# Summary of the method: as §1
# [12] = Cellular viability qHTS for adrenocortical cancer (ACC) cell line NCI-H295R (AID 1963990); note: nearly all actives have a fitted effect of over 60% in size; note: potency is the fitted concentration of half-maximal effect
# Summary of the method: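 Readout: CellTiter-Glo luminescence, 20 min RT. Exposure: 48 h, 37C/5% CO2. Cells: NCI-H295R, ITS-DMEM serum-free. Range: up to 46 uM. Analysis: 4PL fit, IC50 plus efficacy.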
smiles,measurement,setting,value
C#CCN(C)[C@H](C)Cc1ccccc1,Potency,[1],inactive
CN1CCN(C(=O)O[C@H]2c3nccnc3C(=O)N2c2ccc(Cl)cn2)CC1,Potency,[2],inactive
O=C(Oc1ccc([N+](=O)[O-])cc1)N1CCN(Cc2cccc(Oc3ccccc3)c2)CC1,Potency,[2],inactive
same,Potency,[3],inactive
same,Potency,[4],inactive
same,Potency,[5],inactive
Cn1c(CCCC(=O)O)nc2cc(N(CCCl)CCCl)ccc21,Potency,[6],inactive
C=C1CC[C@@]2(O)[C@H]3Cc4ccc(O)c5c4[C@@]2(CCN3CC2CC2)[C@H]1O5,Potency,[7],inactive
same,Potency,[8],inactive
same,Potency,[9],inactive
same,activity (max response),[10],2.67%
CN1C(=O)CCS(=O)(=O)C1c1ccc(Cl)cc1 (stereo not given),Potency,[7],inactive
same,Potency,[8],inactive
same,Potency,[9],inactive
same,Potency,[11],inactive
same,Potency,[5],inactive
same,activity (max response),[10],1.09% and -1.33%
same,Potency,[12],inactive
CC(C)N(CCNC(=O)CN1CCCC1=O)C(C)C,Potency,[7],inactive
same,Potency,[8],inactive
same,Potency,[9],inactive
same,Potency,[11],inactive
same,Potency,[3],inactive
Cc1ccc(Cl)c(O)c1,Potency,[7],inactive
same,Potency,[8],inactive
same,Potency,[9],inactive
same,activity (max response),[10],12.5%
same,Potency,[12],inactive
CCN(CC)C(C)C(=O)c1ccccc1 (stereo not given),Potency,[7],inactive
same,Potency,[8],inactive
same,Potency,[9],inactive
same,activity (max response),[10],11.1%
same,Potency,[12],inactive
CNC(C)(C)Cc1ccccc1,Potency,[7],inactive
same,Potency,[8],inactive
same,Potency,[9],inactive
same,activity (max response),[10],-4.09%
same,Potency,[12],inactive
CC(Cc1ccccc1)N(C)Cc1ccco1 (stereo not given),Potency,[7],inactive
same,Potency,[8],inactive
same,Potency,[9],inactive
same,activity (max response),[10],-0.53%
same,Potency,[12],inactive
CCC(C)C(C)(COC(N)=O)COC(N)=O (stereo not given),Potency,[7],inactive
same,Potency,[8],inactive
same,Potency,[9],inactive
same,activity (max response),[10],2.89%
same,Potency,[12],inactive
c1ccc(C2CC2)c(OCC2=NCCN2)c1,Potency,[7],inactive
same,Potency,[8],inactive
same,Potency,[9],inactive
same,Potency,[12],inactive
OC(O)C(Cl)(Cl)Cl,Potency,[7],inactive
same,Potency,[8],inactive
same,Potency,[9],inactive
same,Potency,[12],inactive
C1CCC(NC2CCCCC2)CC1,Potency,[7],inactive
same,Potency,[8],inactive
same,Potency,[9],inactive
same,Potency,[12],inactive
N[C@@H]1C[C@H]1c1ccccc1,Potency,[7],inactive
same,Potency,[8],16.6 µM (active)
same,Potency,[9],11.9 µM (active) and 3.72 µM (active)
same,activity (max response),[10],6.98%
same,Potency,[12],inactive
CCC1(C2=NCCN2)Cc2ccccc2O1 (stereo not given),Potency,[7],inactive
same,Potency,[8],inactive
same,activity (max response),[10],12%
NC(=O)CN1CCCC1=O,Potency,[7],inactive
same,Potency,[8],inactive
same,activity (max response),[10],11.9%
CC[N+](CC)(CC)CC,Potency,[7],inactive
same,Potency,[8],inactive
same,Potency,[9],inactive
same,activity (max response),[10],9.95%
same,Potency,[12],inactive
CC(Cc1ccc(O)cc1)NCC(O)c1cc(O)cc(O)c1 (stereo not given),Potency,[7],inactive
same,Potency,[8],inactive
same,Potency,[9],inactive
same,activity (max response),[10],10.9%
same,Potency,[12],inactive
CC(O)CN1CCN(CC(=O)[O-])CCN(CC(=O)[O-])CCN(CC(=O)[O-])CC1.[Gd+3] (stereo not given),Potency,[7],inactive
same,Potency,[8],inactive
same,Potency,[9],inactive
same,activity (max response),[10],0.662%
same,Potency,[12],inactive
CCC1(CC)C(=O)C=CNC1=O,Potency,[7],inactive
same,Potency,[8],inactive
same,Potency,[9],inactive
same,activity (max response),[10],0.834%
same,Potency,[12],inactive
O=C(O)CCCCCCNC1c2ccccc2CCc2ccccc21,Potency,[7],inactive
same,Potency,[8],0.473 µM (active)
same,Potency,[9],inactive
same,activity (max response),[10],1.72%
same,Potency,[12],inactive
NC(=O)OCCCc1ccccc1,Potency,[7],inactive
same,Potency,[8],inactive
same,Potency,[9],inactive
same,activity (max response),[10],11.5%
same,Potency,[12],inactive
CN1[C@@H]2CC[C@H]1CC(OC(=O)c1cc(Cl)cc(Cl)c1)C2 (stereo not given in full),Potency,[7],inactive
same,Potency,[8],inactive
same,Potency,[9],inactive
same,activity (max response),[10],-16.8%
CCCN(CCC)c1c([N+](=O)[O-])cc(S(N)(=O)=O)cc1[N+](=O)[O-],Potency,[7],1.12 µM (active)
same,Potency,[8],21.7 µM (active)
same,Potency,[9],21.7 µM (active)
same,Potency,[10],7.94 µM (active)
same,Potency,[12],7.94 µM (active)
CN(C)[C@@H]1C(=O)C(C(N)=O)=C(O)[C@@]2(O)C(=O)C3=C(O)c4c(O)cccc4[C@@](C)(O)[C@H]3[C@H](O)[C@@H]12,Potency,[7],inactive
same,Potency,[8],inactive
same,Potency,[2],inactive
same,Potency,[11],inactive
same,Potency,[6],inactive
same,Potency,[5],inactive
same,activity (max response),[10],4.8%
same,Potency,[12],inactive
CC(C)C(Br)C(=O)NC(N)=O (stereo not given),Potency,[7],inactive
same,Potency,[8],inactive
same,Potency,[9],inactive
same,activity (max response),[10],-7.38%
same,Potency,[12],inactive
C[N+](C)(C)CCOC(=O)C(O)(c1ccccc1)c1ccccc1,Potency,[7],inactive
same,Potency,[8],inactive
same,Potency,[9],inactive
same,activity (max response),[10],-5.79%
same,Potency,[12],inactive
C=CCN1CC[C@]23c4c5ccc(O)c4O[C@H]2C(=O)CC[C@@]3(O)[C@H]1C5,Potency,[7],inactive
same,Potency,[8],inactive
same,Potency,[9],inactive
same,activity (max response),[10],-2.59%
same,Potency,[12],inactive
CC(=O)NC1CCSC1=O (stereo not given),Potency,[7],inactive
same,Potency,[8],inactive
same,Potency,[9],inactive
same,activity (max response),[10],9.14%
same,Potency,[12],inactive
CCOC(=O)NC(C)(C)Cc1ccc(Cl)cc1,Potency,[7],inactive
same,Potency,[8],inactive
same,activity (max response),[10],-3.94%
CCS(=O)(=O)C(C)(C)S(=O)(=O)CC,Potency,[7],inactive
same,Potency,[8],inactive
same,Potency,[9],inactive
same,activity (max response),[10],-10.9%
same,Potency,[12],inactive
COc1ccccc1N1CCNCC1,Potency,[7],inactive
same,Potency,[8],inactive
same,Potency,[9],inactive
same,Potency,[12],inactive

# From PubChem BioAssay (NCATS)
